Reference: PubChem BioAssay (Tox21)
Inconclusive results are not listed. The source made the active and inactive calls. Unless noted, calls come from the whole dose curve; as a rule, active = well fitted curve in the direction sought with a large enough effect in the repeat runs; inconclusive = weak or mixed curves; inactive = no such curve, though single readings can be large; an effect the other way counts as inactive or inconclusive.

How the values were obtained:
[1] = qHTS assay for small molecule agonists of the p53 signaling pathway (AID 651631; calls by dose curve; note: nearly all actives have a fitted effect of over 15% in size)
Outline: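 Read-out is beta-lactamase FRET fluorescence measured 2 h after substrate addition at room temperature, in HCT-116 cells with a p53 response element-driven reporter exposed to compounds for 16 h at 37 °C.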

[2] = qHTS assay for small molecule agonists of the p53 signaling pathway - cell viability (AID 651633; calls by dose curve; note: nearly all actives have a fitted effect of over 30% in size; note: potency is the fitted concentration of half-maximal effect;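 for activity change, negative = cytotoxicity: p53RE-bla HCT reporter cells with a stable beta-lactamase p53 reporter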)
Outline: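 Viability counter-read: CellTiter-Glo luminescence (30 min, room temperature) in the same p53RE-bla plates. These plates had been exposed to compounds for 16 h at 37 C.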

[3] = qHTS assay for small molecules that induce genotoxicity in human embryonic kidney cells expressing luciferase-tagged ATAD5 - cell viability (AID 651634; calls by dose curve; note: nearly all actives have a fitted effect of over 25% in size)
Outline: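 Here HEK293T cells with the ATAD5 luciferase reporter are incubated with test compounds for 15.5 hr, and cytotoxicity is then gauged by measuring protease activity in live cells using fluorescence.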

[4] = qHTS assay for small molecule disruptors of the mitochondrial membrane potential - cell viability (AID 720634; calls by dose curve;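 note: human HepG2 liver cancer cells; nearly all actives have a fitted effect of over 20% in size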)
Outline: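 Viability of HepG2 cells is scored from ATP content by luminescence; cells are exposed to compound for 1 hr at 37 C and 5% CO2, then dosed with m-MPI dye before the CellTiter-Glo reagent.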

[5] = qHTS assay to test for compound auto fluorescence at 590 nm (red) in HepG2 cells (AID 720674)
Outline: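 1 hr compound incubation on HepG2 cells, 37 C, 5% CO2; plate read ex 540 nm / em 590 nm; intensities reported as Rose Bengal sodium equivalents.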

[6] = qHTS assay to test for compound auto fluorescence at 535 nm (green) in HepG2 cells (AID 720675)
[7] = qHTS assay to test for compound auto fluorescence at 590 nm (red) in HEK293 cells (AID 720679)
Outline: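 Autofluorescence equivalency to Rose Bengal sodium, 540/590nm, in HEK293 cells exposed overnight to 23 nL compound per well.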

[8] = qHTS assay to test for compound auto fluorescence at 535 nm (green) in HEK293 cells (AID 720680)
[9] = qHTS assay to test for compound auto fluorescence at 460 nm (blue) in HEK293 cell free culture (AID 720681)
Outline: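 Blue fluorescence (Ex 405/Em 460 nm, triamterene-equivalent) was read immediately after pin transfer of compound or DMSO into medium (DMEM, 10% FBS) without cells.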

[10] = qHTS assay to test for compound auto fluorescence at 535 nm (green) in HEK293 cell free culture (AID 720682)
Outline: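 Fluorescein serves as the green reference fluorophore; each compound's intrinsic emission at 535 nm (excitation 485 nm) is reported as an equivalent amount of that dye, measured in serum-containing DMEM without cells.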

[11] = qHTS assay to test for compound auto fluorescence at 590 nm (red) in HEK293 cell free culture (AID 720683)
Outline: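 Red-channel autofluorescence of compounds in culture medium (DMEM, 10% FBS), no cells, measured at 540/590 nm. Rose Bengal sodium is the reference fluorophore for equivalence.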

[12] = qHTS assay to test for compound auto fluorescence at 590 nm (red) in HepG2 cell free culture (AID 720684)
Outline: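 No cells present: MEM + 10% FBS only. Compound pinned in, red label read (540/590 nm). Activity = fluorescence equivalent to Rose Bengal sodium.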

[13] = qHTS assay to test for compound auto fluorescence at 460 nm (blue) in HepG2 cell free culture (AID 720685)
Outline: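 Cell-free plates of MEM plus 10% FBS received 23 nL compound or DMSO vehicle; blue-channel (405/460 nm) intensity scored against triamterene as reference fluorophore.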

[14] = qHTS assay to test for compound auto fluorescence at 535 nm (green) in HepG2 cell free culture (AID 720686)
[15] = qHTS assay to test for compound auto fluorescence at 460 nm (blue) in HepG2 cells (AID 720687)
Outline: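 Blue-channel autofluorescence (Ex/Em 405/460 nm, triamterene-equivalent) was measured after 1 hr compound exposure at 37 C, 5% CO2. Cells were HepG2, plated overnight at 37 C in MEM plus 10% FBS.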

[16] = target: Glucocorticoid receptor (Homo sapiens) (UniProt P04150); test: qHTS assay to identify small molecule agonists of the glucocorticoid receptor (GR) signaling pathway (AID 720691; active = well fitted activation curve with a large enough effect in the signal ratio in the repeat runs, not every such curve was filed as active; the % refers to the signal ratio; note: potency is the fitted concentration of half-maximal effect); details: GR-bla HeLa, beta-lactamase reporter ratio, 18 h; activation: at 62.4 µM (top of the series) unless noted
Sequence of Glucocorticoid receptor (Homo sapiens) (P04150 whole entry, looked up): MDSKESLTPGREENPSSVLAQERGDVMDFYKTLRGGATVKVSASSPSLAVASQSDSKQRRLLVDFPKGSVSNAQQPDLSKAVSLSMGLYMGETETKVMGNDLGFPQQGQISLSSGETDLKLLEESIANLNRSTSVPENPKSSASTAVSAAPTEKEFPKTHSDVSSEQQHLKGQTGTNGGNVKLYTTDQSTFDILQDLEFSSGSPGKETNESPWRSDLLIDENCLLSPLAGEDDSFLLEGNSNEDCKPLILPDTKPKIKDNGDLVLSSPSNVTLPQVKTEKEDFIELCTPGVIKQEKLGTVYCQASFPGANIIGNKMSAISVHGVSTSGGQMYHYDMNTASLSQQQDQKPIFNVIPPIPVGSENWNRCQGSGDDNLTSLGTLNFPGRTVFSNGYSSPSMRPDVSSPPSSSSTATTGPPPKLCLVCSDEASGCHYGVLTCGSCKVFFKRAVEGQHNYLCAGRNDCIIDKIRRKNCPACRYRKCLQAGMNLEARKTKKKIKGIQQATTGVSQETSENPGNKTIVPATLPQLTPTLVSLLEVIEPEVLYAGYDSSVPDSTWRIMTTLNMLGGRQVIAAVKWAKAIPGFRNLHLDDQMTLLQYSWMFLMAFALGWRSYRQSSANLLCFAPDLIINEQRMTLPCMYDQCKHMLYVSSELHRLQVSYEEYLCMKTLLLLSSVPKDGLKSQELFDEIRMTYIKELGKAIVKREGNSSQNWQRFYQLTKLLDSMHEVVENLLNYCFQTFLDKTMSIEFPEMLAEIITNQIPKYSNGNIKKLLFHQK
Outline: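 Compounds in DMSO, alongside positive controls, were added to GR-bla HeLa reporter cells and incubated 18 h at 37 C; GRE-driven beta-lactamase was detected by fluorescence after 2 h with FRET substrate at room temperature.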

[17] = qHTS assay for small molecules that induce genotoxicity in human embryonic kidney cells expressing luciferase-tagged ATAD5 (AID 651632); note: nearly all actives have a fitted effect of over 15% in size
Outline: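 DMSO vehicle served as the control. HEK293T reporter cells, 16 hr at 37C, then 30 min Amplite at room temperature; ATAD5 induction is measured as luciferase activity.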

[18] = qHTS assay to test for compound auto fluorescence at 460 nm (blue) in HEK293 cells (AID 720678)
Outline: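 Auto fluorescence in the blue band was quantified as triamterene equivalency. HEK293 cells were seeded at 2,000/well, dosed after a 4-5 hr attachment, and kept overnight at 37C before the 405/460 nm reading.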

[19] = target: Glucocorticoid receptor (Homo sapiens) (UniProt P04150); test: qHTS assay to identify small molecule antagonists of the glucocorticoid receptor (GR) signaling pathway (AID 720692; active = well fitted inhibition curve with a large enough effect in the signal ratio in the repeat runs, not every such curve was filed as active; the % refers to the signal ratio)
Outline: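 In a 1536-well cell format, compounds were added 4 h after seeding GR-bla HeLa cells, together with dexamethasone at 5 nM final; reporter activity was measured by FRET-substrate fluorescence following 18 h at 37 C.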

[20] = qHTS assay for small molecule disruptors of the mitochondrial membrane potential (AID 720635); note: potency is the fitted concentration of half-maximal effect
Outline: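 Mitochondrial membrane potential tracked with Mito-MPS dye, red aggregates (ex 540/em 590 nm) against green monomers (ex 490/em 535 nm). Compound treatment 1 hr at 37C, dye 30 min in HepG2.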
% is set by controls: 0 for no effect and ±100 for the full control effect.

O=C(OCCc1ccccc1)c1ccccc1
inactive: Potency [1] | Potency [2] | Potency [3] | Potency [4] | Potency [5] | Potency [6] | Potency [7] | outcome [8] | outcome [9] | outcome [10] | Potency [11] | Potency [12] | outcome [13] | Potency [14] | outcome [15] | Potency [16]

CCCCc1nc2cccnc2n1Cc1ccc(-c2ccccc2-c2nnn[nH]2)cc1
inactive: Potency [1] | Potency [17] | Potency [2] | Potency [5] | Potency [7] | outcome [8] | outcome [9] | outcome [10] | Potency [11] | Potency [12] | outcome [13] | Potency [14] | outcome [15]

CC(=O)[O][Al][O]C(C)=O
inactive: Potency [1] | Potency [17] | Potency [2] | Potency [3] | Potency [6] | outcome [18] | Potency [7] | outcome [9] | outcome [10] | Potency [11] | Potency [12] | outcome [13] | outcome [15]

C[C@@H](c1ncncc1F)C(O)(Cn1cncn1)c1ccc(F)cc1F (some centres undefined)
inactive: Potency [1] | Potency [2] | Potency [3] | Potency [4] | Potency [5] | Potency [6] | Potency [7] | outcome [9] | outcome [10] | Potency [11] | Potency [12] | outcome [13] | Potency [14] | outcome [15] | Potency [19]

CCCCO
inactive: Potency [1] | Potency [2] | Potency [3] | Potency [4] | Potency [20] | Potency [5] | Potency [6] | Potency [7] | outcome [9] | outcome [10] | Potency [11] | Potency [12] | outcome [13] | Potency [14] | outcome [15]

CCCCCC[C@@H](O)C/C=C\CCCCCCCC(=O)OC
inactive: Potency [1] | Potency [2] | Potency [3] | Potency [4] | Potency [5] | Potency [6] | outcome [18] | Potency [7] | outcome [9] | Potency [11] | Potency [12] | outcome [13] | Potency [14] | outcome [15]

Nc1c(CC(=O)O)cccc1C(=O)c1ccc(Br)cc1
inactive: Potency [1] | Potency [17] | Potency [2] | Potency [3] | Potency [6] | outcome [18] | Potency [7] | outcome [8] | outcome [9] | outcome [10] | Potency [11] | Potency [12] | outcome [13] | Potency [14] | outcome [15]

C=CCOC(=O)CCC1CCCCC1
inactive: Potency [1] | Potency [2] | Potency [3] | Potency [4] | Potency [20] | Potency [5] | Potency [6] | outcome [18] | Potency [7] | outcome [8] | outcome [9] | outcome [10] | Potency [11] | Potency [12] | outcome [13] | Potency [14] | outcome [15] | Potency [16] | Potency [19]

CN(C)C(=O)NC1(c2ccccc2)CCN(CC[C@@]2(c3ccc(F)c(F)c3)CN(C(=O)c3ccccc3)CCO2)CC1
inactive: Potency [1] | Potency [17] | Potency [2] | Potency [3] | Potency [6] | outcome [18] | Potency [7] | outcome [9] | outcome [10] | Potency [11] | Potency [12] | outcome [13] | outcome [15] | Potency [16] | Potency [19]

CNCCCN1c2ccccc2CCc2ccccc21
inactive: Potency [1] | Potency [17] | Potency [2] | Potency [4] | fluorescence, relative to Rose Bengal [5] -0.337% [at 18.6 µM] | fluorescence, % of fluorescein control [6] 0.0155% [at 18.6 µM] | fluorescence, % of triamterene [18] 0.119% [at 18.6 µM] | fluorescence, % of fluorescent control [7] 0.0732% [at 18.6 µM] | fluorescence, % of fluorescein [8] -0.0036% [at 18.6 µM] | fluorescence, % of fluorescent control [9] 0.0048% [at 18.6 µM] | activity change [10] 0.0761% [at 18.6 µM] | fluorescence, % of fluorescent control [11] 0.0052% [at 18.6 µM] | fluorescence, % of Rose Bengal [12] 0.569% [at 18.6 µM] | fluorescence, % of fluorescein control [14] -0.0226% [at 18.6 µM] | fluorescence, % of fluorescent control [15] 0.0417% [at 18.6 µM]

CC1OC(=O)C(C)OC1=O (centres undefined)
inactive: Potency [1] | Potency [2] | Potency [3] | Potency [4] | Potency [20] | Potency [5] | Potency [6] | outcome [18] | Potency [7] | outcome [8] | outcome [9] | outcome [10] | Potency [11] | Potency [12] | outcome [13] | Potency [14] | outcome [15] | Potency [16] | Potency [19]

CCOC(=O)C(F)(F)F
inactive: Potency [17] | Potency [2] | Potency [3] | Potency [4] | Potency [5] | Potency [6] | outcome [18] | Potency [7] | outcome [8] | outcome [9] | outcome [10] | Potency [11] | Potency [12] | outcome [13] | Potency [14] | outcome [15] | Potency [16] | Potency [19]

CCc1c(C(=O)NN2CCCCC2)nn(-c2ccc(Cl)cc2Cl)c1-c1ccc(Br)cc1
active: Potency [2] 13.7 µM | Potency [20] 24.3 µM
inactive: Potency [17] | Potency [3] | Potency [4] | Potency [6] | outcome [18] | Potency [7] | outcome [8] | outcome [9] | outcome [10] | Potency [11] | Potency [12] | outcome [13] | Potency [14] | outcome [15]

Brc1c2ccccc2c(Br)c2ccccc12
active: Potency [16] 0.882 µM
inactive: activation [17] 1.86% [at 8.08 µM] | activity change, negative = cytotoxicity [2] 12.3% [at 8.08 µM] | activity, negative = cytotoxicity [3] 21.9% [at 8.08 µM] | activity change, negative = cytotoxicity [4] -7.1% [at 8.08 µM] | fluorescence, relative to Rose Bengal [5] 0.105% [at 3.72 µM] | fluorescence, % of fluorescein control [6] 0.0196% [at 3.72 µM] | fluorescence, % of triamterene [18] 0.364% [at 3.72 µM] | fluorescence, % of fluorescent control [7] -0.0447% [at 3.72 µM] | fluorescence, % of fluorescein [8] 0.0022% [at 3.72 µM] | fluorescence, % of fluorescent control [9] 0.357% [at 3.72 µM] | fluorescence, % of fluorescent control [11] 0.0422% [at 3.72 µM] | fluorescence, % of Rose Bengal [12] 0.241% [at 3.72 µM] | fluorescence, % of fluorescein control [14] 0.0474% [at 3.72 µM] | fluorescence, % of fluorescent control [15] 1.18% [at 3.72 µM]

COc1ccc(S(=O)(=O)N2C(=O)[C@@](c3ccccc3OC)(N3C[C@H](O)C[C@H]3C(=O)N(C)C)c3cc(Cl)ccc32)c(OC)c1
inactive: Potency [1] | Potency [2] | Potency [4] | Potency [20] | Potency [5] | Potency [6] | outcome [18] | Potency [7] | outcome [8] | outcome [9] | outcome [10] | Potency [11] | Potency [12] | outcome [13] | Potency [14] | outcome [15]
